Experimental data reported in PubChem BioAssay (EPA / NIEHS).
“And” between values parts separate entries of the source, which are not always exact repeats. Equal values may be shown once. Results filed as inconclusive are left out. The source holds several records for some structures; these can differ, active in one and inactive in another. The source made the active and inactive calls. Rule for the calls, unless noted: active = hit-call score of the fitted dose curve at least 0.9, where 1 is the maximum; inactive = score below 0.9. Peptide text beside a SMILES is read from it.

Tests used:
[1] = test system: DIO3 (gene 1735); assay: CCTE_GLTED_hDIO3: CCTE's human Deiodinase 3 (DIO3) Inhibition Assay, Great Lakes Toxicology and Ecology Division (GLTED) Lab (AID 2284055; active = hit-call score of the fitted dose curve at least 0.9, where 1 is the maximum;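 note: potency is for inhibition seen as loss of released iodide signal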)
Outline: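 Inhibition is read as reduced iodide release, measured spectrophotometrically by the Sandell-Kolthoff cerium/arsenic reaction. Adenovirus-expressed human DIO3 enzyme is exposed to chemical for 3 h, n=3 plates. Iodinated chemicals, nitrite, iron or thiocyanate may interfere.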

[2] = CCTE_Shafer_MEA_acute_AB: CCTE's Alamar Blue Assay for Cytotoxicity in the Neural Acute Assay, Shafer Lab (AID 2284069; active = hit-call score of the fitted dose curve at least 0.9, where 1 is the maximum;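 note: active compounds lower the viability signal compared with DMSO wells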)
Outline: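 Cytotoxicity endpoint for acute MEA exposures of primary rat cortical neurons on day 13 or 15. Resazurin reduction is read fluorescently at 544/590 nm, with DMSO as the negative-control baseline.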

[3] = CCTE_Shafer_MEA_acute_LDH: CCTE's Lactate Dehydrogenase Assay for Cytotoxicity in the Neural Acute Assay, Shafer Lab (AID 2284086; active = hit-call score of the fitted dose curve at least 0.9, where 1 is the maximum;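 note: active means LDH release rises above DMSO vehicle level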)
Outline: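 LDH released during 40 min compound exposure of primary rat cortical cultures, quantified by absorbance at 490 nm in collected medium. Fitting direction positive versus DMSO vehicle.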

[4] = CCTE_Shafer_MEA_dev_LDH: CCTE's Lactate Dehydrogenase Assay for Cytotoxicity in the Neural Network Formation Assay, Shafer Lab (AID 2284068; active = hit-call score of the fitted dose curve at least 0.9, where 1 is the maximum;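 note: exposure for twelve days from plating with re-dosing on DIV 5 and 9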)
Outline: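 Developing rat cortical networks on MEA plates are exposed to compound for 12 days from plating. LDH activity is measured spectrophotometrically, with DMSO as baseline.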

[5] = CCTE_Shafer_MEA_dev_AB: CCTE's Alamar Blue Assay for Cytotoxicity in the Neural Network Formation Assay, Shafer Lab (AID 2284083; active = hit-call score of the fitted dose curve at least 0.9, where 1 is the maximum;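 note: resazurin reduction fluorescence as viability of cultured neurons; twelve days of exposure from plating with re-dosing on DIV 5 and 9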)
Outline: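 Cytotoxicity companion to the developmental MEA: primary rat cortical neurons, 12-day exposure starting day 0, compound refreshed DIV 5 and 9; resazurin fluorescence, fitted against DMSO vehicle.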

[6] = CCTE_Shafer_MEA_dev_mutual_information_norm: CCTE's Neural Network Formation Assay for Mutual Information Normalization, Shafer Lab (AID 2284091);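 for AC50: mutual information between electrodes summarised as area under curve across four recording days; potency is for a decrease in mutual information relative to DMSO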
Outline: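 Exposure of primary rat cortical neurons began at plating and ran to DIV 12, with full media and treatment renewal after DIV 5 and 9 recordings. Mutual information AUC (DIV 5–12) was analysed for loss versus DMSO.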

[7] = CCTE_Shafer_MEA_dev_correlation_coefficient_mean: CCTE's Neural Network Formation Assay for Mean Correlation Coefficient, Shafer Lab (AID 2284093);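 for AC50: well mean pairwise spike train correlation integrated as AUC over recording days 5 to 12; potency fitted for loss of correlation relative to DMSO vehicle wells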
Outline: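 Extracellular firing from rat cortical networks on 48-well MEAs, DMSO-referenced, negative fitting direction. Compound present from plating to DIV12; mean pairwise correlation per well integrated over DIV5–12 recordings by trapezoidal AUC.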

[8] = CCTE_Mundy_HCI_Cortical_Synap_Neur_Matur_NeuriteSpotCountPerNeuriteLength: CCTE's Synaptogenesis and Neurite Maturation Assay in rat cortical cells for Neurite Spot Count per Neurite Length, Mundy Lab (AID 2284210)
Outline: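 Neurite-associated synapse density (synaptophysin puncta per unit neurite length) is measured by fluorescence high-content imaging in rat cortical cultures treated from DIV 7 and fixed at DIV 12, with DMSO as negative control.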

[9] = CCTE_Mundy_HCI_Cortical_Synap_Neur_Matur_BPCount: CCTE's Synaptogenesis and Neurite Maturation Assay in rat cortical cells for Branch Point Count, Mundy Lab (AID 2284211)
Outline: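 HCI read-out of branch points from MAP2/synaptophysin/Hoechst immunofluorescence; rat cortical cultures, AraC DIV 5, dosing DIV 7, fixed DIV 12; fit in positive direction vs DMSO baseline.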

[10] = CCTE_Mundy_HCI_Cortical_NOG_NeuriteCount: CCTE's Neurite Outgrowth Assay in rat cortical cells for Neurite Count, Mundy Lab (AID 2284212);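 note: cells fixed about two days after chemical exposure began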
Outline: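 Rat cortical primary cells; compound added 2 h post-plating, 1/10 dilution of working solution. Anti-betaIII-tubulin/AF488 ICC; ArrayScan neurite count vs DMSO.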

[11] = CCTE_Mundy_HCI_Cortical_NOG_NeuriteLength: CCTE's Neurite Outgrowth Assay in rat cortical cells for Neurite Length, Mundy Lab (AID 2284213)
Outline: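 First, rat primary cortical cells were plated and, 2 h later, given test chemical as a 1/10 dilution. Finally, βIII-tubulin immunostaining enabled automated imaging of neurite length.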

[12] = CCTE_Mundy_HCI_Cortical_Synap_Neur_Matur_NeuriteLength: CCTE's Synaptogenesis and Neurite Maturation Assay in rat cortical cells for Neurite Length, Mundy Lab (AID 2284214)
Outline: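 Neurite length quantified by automated high-content imaging of MAP2, synaptophysin and Hoechst staining. Rat cortical cells received chemical from DIV 7 to DIV 12 […], glial growth arrested by AraC at DIV 5; DMSO baseline.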

[13] = CCTE_Mundy_HCI_Cortical_Synap_Neur_Matur_NeuriteSpotCountPerNeuron: CCTE's Synaptogenesis and Neurite Maturation Assay in rat cortical cells for Neurite Spot Count per Neuron Count, Mundy Lab (AID 2284215)
Outline: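 Rat cortical primary cultures; AraC DIV 5 to arrest glia; dosing + media change DIV 7; fixed DIV 12. Anti-MAP2/anti-synaptophysin, Hoechst nuclei; HCI puncta count per neuron, positive fitting direction vs DMSO.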

[14] = CCTE_Mundy_HCI_Cortical_Synap_Neur_Matur_SynapseCount: CCTE's Synaptogenesis and Neurite Maturation Assay in rat cortical cells for Synapse Count, Mundy Lab (AID 2284218)
Outline: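 High-content imaging of synaptophysin puncta per MAP2-positive neuron (Hoechst nuclei) in rat cortical cells exposed DIV 7–12 after glial arrest with AraC at DIV 5; decrease relative to DMSO scored.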

[15] = CCTE_Mundy_HCI_Cortical_Synap_Neur_Matur_NeuriteCount: CCTE's Synaptogenesis and Neurite Maturation Assay in rat cortical cells for Neurite Count, Mundy Lab (AID 2284222);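 note: exposure from day 7 to day 12 in vitro with readout at day 12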
Outline: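 In this multiplexed morphology readout, rat primary cortical neurons are fixed at DIV 12 following dosing at DIV 7 and stained for MAP2, synaptophysin and nuclei. High-content image analysis yields neurite count.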

[16] = UKN2_HCS_IMR90_neural_migration: University of Konstanz (UKN) Leist Lab Neural Crest Cell Migration Assay in human induced IMR90 Pluripotent Stem Cells (UKN2) (AID 2284204); settings: actives raise or lower the signal
Outline: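 Using a 96-well stopper format with PLO/laminin/fibronectin coating, neural crest cells from iPSC migrate in cytokine-supplemented N2-S medium; after 24 h, chemicals are applied for a further 24 h, then cells are imaged after dye staining.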

[17] = IUF_NPC1b_proliferation_BrdU_72hr: Leibniz Research Institute for Environmental Medicine (IUF) 72-hour Neural Progenitor Cell Bromodeoxyuridine (BrdU) Proliferation Assay (NPC1b) (AID 2284207)
Outline: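 Neural progenitor spheres of human fetal origin are treated for three days; BrdU added for the last 16 h is quantified by luminescence ELISA, with DMSO as baseline and EGF/FGF omission as positive control.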

[18] = IUF_NPC1a_proliferation_area_72hr: Leibniz Research Institute for Environmental Medicine (IUF) 72-hour Neural Progenitor Cell Proliferation Area Assay (NPC1a) (AID 2284208)
Outline: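 Spheres of 0.3 mm are plated singly in growth-factor medium and exposed from day 0. After three days at 37C and 5% CO2, sphere area is measured by phase contrast imaging, with activity referenced to DMSO.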

[19] = IUF_NPC1_viability_72hr: Viability Assessment at 72 hours in the Leibniz Research Institute for Environmental Medicine (IUF) Neural Progenitor Cell Proliferation Assay (NPC1) (AID 2284209)
Outline: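 Viability was measured by resazurin-to-resorufin fluorescence (alamar blue) after 72 h of continuous exposure without compound renewal. Each well held one hNPC sphere (gestational week 16-19 fetal cortex, 0.25-0.35 mm) cultured in EGF/FGF proliferation medium at 37C and pH 7.2-7.6.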

[20] = TAMU_PeakParms_SingleDonor1434_Chronotropy: Texas A&M University (TAMU) 1.5-hr Human Induced Pluripotent Stem Cell (iPSC)-derived Cardiomyocytes Calcium (Ca+2) Flux Assay for Cardiotoxicity: Chronotropy (changes in peak frequency) (AID 2284217); settings: actives raise or lower the signal
Outline: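 Using fluorescent Ca2+ flux, average beats per second are measured in human iPSC-derived cardiomyocytes treated 90 min (0.5% DMSO vehicle, 0.2–100 uM). Non-beating data points are removed; activity is modeled in both directions relative to DMSO controls.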

Measured: AC50

O=C(O)c1cc(O)c2ccccc2c1O
active: [1] 54.1 µM

C/C=C/C=C/CCCCCCCO
active: [1] 16.4 µM

Nc1cccc(N)n1
inactive: [2] | [3]

Oc1ccccc1Cc1ccccc1O
inactive: [3]

CCCCCCCCCCCC(=O)N(C)CC(=O)O
inactive: [3]

CC(CCC(=O)O)(c1ccc(O)cc1)c1ccc(O)cc1
inactive: [2] | [3]

CCCCCCCOC(=O)c1ccc(O)cc1
active: [1] 80.8 µM

Cc1noc(NS(=O)(=O)c2ccc(N)cc2)c1C
not listed: [1] | [2] | [3] | [16] | [17] | [18] | [19] | [20]
inactive: all other assays above

c1ccc(Nc2cccc3ccccc23)cc1
inactive: [2] | [3]

CCCCCCCCCCCCCCCCCCOS(=O)(=O)O
active: [1] 3.04 µM

CCCC(C)C(=O)OCC (centres undefined)
inactive: [3]

CCCCNS(=O)(=O)c1ccccc1
active: [17] 11.9 µM
not listed: [1] | [2] | [3] | [20]
inactive: all other assays above

CC(C)C(=O)OCCc1ccccc1
inactive: [3]

C1CNCCN1
inactive: [2]

CCCCCCCCCCCCc1ccc(O)cc1
active: [1] 11.2 µM

O=c1c(O)c(-c2ccc(O)cc2O)oc2cc(O)cc(O)c12
active: [1] 33.5 µM

COC(=O)[C@H](Cc1ccccc1)NC(=O)[C@@H](N)CC(=O)O (H-Asp-Phe-OMe)
not listed: [1] | [2] | [16] | [17] | [18] | [19]
inactive: all other assays above

CC1(C)CC(O)CC(C)(C)N1[O]
inactive: [3]

Cc1c(C(=O)c2c[nH]n(C)c2=O)ccc(S(C)(=O)=O)c1C1=NOCC1
not listed: [1] | [4] | [16] | [20]
inactive: all other assays above

CC/C=C\CCOC(=O)c1ccccc1O
inactive: [3]

C[N+](C)(C)CCCNS(=O)(=O)C(F)(F)C(F)(F)C(F)(F)C(F)(F)C(F)(F)C(F)(F)C(F)(F)C(F)(F)F
inactive: [7]
active: [4] 15 µM | [5] 15 µM and 7.64 µM | [6] 906 nM and 914 nM | [7] 4.2 µM

Nc1nc(N)nc(-c2ccccc2)n1
inactive: [3]

CCCCC/C=C\C/C=C\CCCCCCCC(=O)O
active: [1] 16.9 µM
